HTT promoter inh = HTT promoter inhibition; AID 1508623; Potency, µM (highest dose often 57.5 µM), for inactives: at the top dose activity change, negative = inhibition, usual class: inhibitors; actives 0.93% (n = 48,000); HEK293 HTT promoter firefly luciferase reporter, 24 h; note: nearly all actives have a fitted effect of over 50% in size
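HEK293 Fluc reporter, 2,500 cells/well, 24 h pre-culture; cpds up to 57.5 uM final, 24 h 37 degrees C; Dual-Glo, 10 min RT; normalized vehicle = 0%, zero RLU = -100%.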
OvCa metastasis = ovarian cancer metastasis inhibition, 3D TME model; Potency, µM (titrated, usually from 45.8 µM), without a hit: at the top dose activity change, negative = inhibition, most hits filed as inhibitors; actives 0.1% (n = 46,000); SKOV3ip1-GFP adhesion/invasion on 3D omental model, fluorescence; AID 1963576;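 note: plate controls were DMSO wells for no effect and tomatine positive control wells for full effect; nearly all actives have a fitted effect of over 65% in size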
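Adhesion/invasion was scored as fixed GFP-labeled SKOV3ip1 cell counts (488/509 nm), normalized to DMSO and tomatine controls. Cancer cells in serum-free medium, with four compound doses (0.36-46 umol/L), sat 2 hr at RT then 16 hr at 37 C on a 48 hr fibroblast/mesothelial/ECM culture.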
HTT-AS act = HTT-AS promoter activation. actives 0.24% (n = 48,000). AID 1508624. Potency, µM (top dose mostly 57.5 µM), without a hit: top-dose activity change, positive = activation, actives largely listed as activators. HEK293 HTT-AS promoter firefly luciferase reporter, 24 h; response scale: percent change from vehicle, -100% = no light; note: nearly all actives have a fitted effect of over 55% in size
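HEK293 cells carrying firefly luciferase reporters were seeded at 2,500 per well in Opti-MEM and cultured for 24 h. They were then treated with compounds at up to 57.5 uM final for 24 h at 37 degrees C before Dual-Glo luminescence readout.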
S16 viability = cytotoxicity in S16 Pmp22-F2sN Schwann cells; S16 Pmp22-F2sN Schwann cells viability, CellTiter-Glo, 24 h; actives 0.48% (n = 43,000); Potency, µM (doses to about 57.5 µM), without a hit: at the highest dose activity change, negative = cytotoxicity, actives largely listed as cytotoxic; AID 1508642; note: % is set by controls: 0 for no effect and ±100 for the full control effect; nearly all actives have a fitted effect of over 65% in size
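CellTiter-Glo counter-screen, qHTS, 1536-well. Cells: S16(c9) Pmp22-F2sN, 500-1,000/well in DMEM + 10% FBS. Cpd 23 nL pin transfer, 24 h, 37C/5% CO2. Read: luminescence, CCD imager.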
PMP22 txn prim = PMP22 gene transcription modulation | actives 2% (n = 43,000) | S16 Pmp22-F2sN Schwann cells (luciferase reporters placed in the Pmp22 gene), FLuc/NLuc coincidence luminescence, 24 h | Potency, µM (doses to about 57.5 µM), inactives show at the highest dose activity change, negative = inhibition, actives largely listed as inhibitors; active = clear falling dose curves in both reporters; inconclusive = both reporters move, but less clearly or upward; inactive = either reporter flat; the % is the NLuc reporter signal; note: % is set by controls: 0 for no effect and ±100 for the full control effect
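Luminescent read-out of sequential FLuc and NLuc signals from a reporter embedded in the Pmp22 3' UTR of S16 Schwann cells, taken after 24 h compound exposure at 37C; compounds reducing both signals score as inhibitors of expression.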
mTORC1 inh = inhibitors of mTORC1 signaling in Tsc2-/- p53-/- MEF cells; Tsc2-/- p53-/- MEF, phospho-rpS6 immunofluorescence/PI, 24 h; Potency, µM (series often up to 38.3 µM), for the others: at the highest dose activity change, negative = inhibition, hits mostly inhibitors; actives 0.78% (n = 44,000); AID 493208;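 note: plate controls were DMSO for no effect and rapamycin for full effect; nearly all actives have a fitted effect of over 50% in size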
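Cell-based qHTS: Tsc2-/- p53-/- MEF, 24 h cpd, 37 °C; fix/perm, anti-phospho-S6 Alexa-488 + PI; Acumen 488 nm scan; pS6/PI ratio, % positive cells; rapamycin 7.5 nM = inhibition ref; PI count = viability.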
The depositor's hits bear a star. This is a sample that favours compounds with a hit; in the whole collection about 3.6% have one here. Unless noted, calls come from the whole dose curve; as a rule, active = well fitted curve in the direction sought with a large enough effect; inconclusive = small, poorly fitted or top-dose-only effect, or another doubt; inactive = no such curve, though single readings can be large; an effect the other way counts as inactive or inconclusive. Potency is the fitted concentration of half-maximal effect.

For CCOC(=O)c1ccc(N2C(=O)c3n[nH]c(-c4ccco4)c3C2c2ccc(OCC)cc2)cc1 (centres undefined) the results were HTT promoter inh 20µM*, OvCa metastasis inconclusive, HTT-AS act -66%, S16 viability inconclusive, PMP22 txn prim inconclusive and mTORC1 inh 13µM*.
`CCOc1ccc(-c2cc(CCCC(=O)NCCc3ccc(SC)cc3)no2)cc1` gave HTT promoter inh 0.79µM*, OvCa metastasis inactive, HTT-AS act -79%, S16 viability 7%, PMP22 txn prim -12% and mTORC1 inh -14%.
`COc1ccc2c(c1)-c1nc(NC(=O)c3ccc(Cl)cc3)sc1CC2` gave HTT promoter inh -30%, OvCa metastasis -31%, HTT-AS act -23%, S16 viability 7%, PMP22 txn prim inconclusive and mTORC1 inh -24%.
Screening COc1ccc(-c2noc(N3CCC(C(=O)Nc4cccc(C)c4C)CC3)n2)cc1 returned HTT promoter inh 2.8µM*, OvCa metastasis inactive, HTT-AS act -59%, S16 viability -4%, PMP22 txn prim inconclusive and mTORC1 inh -3%.
Cc1cccn2c(=O)c3cc(C(=O)NC(C)c4ccccc4)c(=N)n(CCOCCO)c3nc12 (centres undefined) was read as HTT promoter inh -1%, OvCa metastasis inactive, HTT-AS act -5%, S16 viability 5%, PMP22 txn prim -28% and mTORC1 inh 1%.
For CC(C)C(=O)Nc1cccc(C(F)(F)F)c1 the results were HTT promoter inh -3% and HTT-AS act 0%.
Screening CCN(c1ccccc1)S(=O)(=O)c1ccc(NC(=O)c2cc(=O)c3ccc(C)c(C)c3o2)cc1 returned HTT promoter inh -19%, OvCa metastasis 1%, HTT-AS act 0%, S16 viability -6%, PMP22 txn prim -18% and mTORC1 inh 0%.
CCOc1ccccc1CNC(=O)c1cccn1-c1nnc(N2CCCCC2)s1 was read as HTT promoter inh -24%, OvCa metastasis inactive, HTT-AS act -9%, S16 viability -9%, PMP22 txn prim inconclusive and mTORC1 inh -13%.
`O=C1c2[nH]nc(-c3ccccc3O)c2C(c2ccc(Cl)cc2)N1CCc1ccccc1` (centres undefined) gave HTT promoter inh inconclusive, OvCa metastasis -6%, HTT-AS act -46%, S16 viability -27%, PMP22 txn prim inconclusive and mTORC1 inh 16µM*.
Screening Cc1ccc(-n2cc(-c3ccccc3)nc2S(=O)(=O)CC(=O)Nc2ccc(F)cc2)cc1 returned HTT promoter inh 49%, OvCa metastasis -12%, HTT-AS act 3.2µM*, S16 viability -16%, PMP22 txn prim inconclusive and mTORC1 inh -18%.
`CCCCOC(=O)c1ccc(NC(=O)c2sc3nc(C)cc(C)c3c2N)cc1` gave HTT promoter inh inconclusive, OvCa metastasis inconclusive, HTT-AS act -54%, S16 viability 10%, PMP22 txn prim 2% and mTORC1 inh 10µM*.
Cc1ccc(NC(=O)CSc2nccn2Cc2ccco2)cc1Cl was read as HTT promoter inh 30%, OvCa metastasis -2%, HTT-AS act 13µM*, S16 viability -14%, PMP22 txn prim inconclusive and mTORC1 inh 3%.
CCc1ccc(NC(=O)c2sc3nc(C)c(Cl)c(C)c3c2N)cc1 was read as HTT promoter inh 70%, OvCa metastasis 39%, HTT-AS act 2.5µM*, S16 viability -3%, PMP22 txn prim inconclusive and mTORC1 inh -1%.
